Experiments:
Assay in all cases: DAPPL (digital affinity profiling via proximity ligation, sequencing); 10 mM Tris-HCl pH 7.5, 50 mM NaCl, 1 mM DTT, 4% glycerol, room temperature, 30 min; GST-TFs on glutathione beads, 16-mer random dsDNA library, 0.1% formaldehyde crosslink after washing; high values mean tight binding
Settings in all cases: protein: recombinant; tags: N-terminal GST; dsDNA, one strand shown
[1] = molecular target: ETV5 (Homo sapiens, UniProt P41161 1-510)
How it was run: (§1)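 Beads coated with glutathione captured GST-fused human transcription factors that had been expressed in yeast, and the factors were then given DNA barcodes and pooled with a tag-only sample. The pools were incubated with 200 nmole of a random double-stranded 16-mer DNA library in Tris/NaCl/DTT/glycerol buffer for 30 min at room temperature, washed, crosslinked with 0.1% formaldehyde and proximity-ligated with BsaI/T4 ligase at 37 °C for 1 h. PCR amplification and Illumina NextSeq500 sequencing came last. Binding signal is each hexamer's read frequency for a factor divided by its frequency for the tag-only sample.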

[2] = molecular target: T1, SPIC (Homo sapiens, UniProt Q8N5J4 1-248)
T1 sequence: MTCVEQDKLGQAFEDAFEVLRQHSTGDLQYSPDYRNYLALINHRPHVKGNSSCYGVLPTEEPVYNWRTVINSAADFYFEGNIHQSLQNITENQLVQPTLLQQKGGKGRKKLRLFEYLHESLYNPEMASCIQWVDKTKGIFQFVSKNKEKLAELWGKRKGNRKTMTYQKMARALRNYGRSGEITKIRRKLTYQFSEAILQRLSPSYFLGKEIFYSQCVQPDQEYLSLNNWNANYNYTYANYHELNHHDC
How it was run: as §1

[3] = molecular target: ELF4 (Homo sapiens, UniProt Q99607 1-663)
Chain of ELF4 (Q99607 whole entry): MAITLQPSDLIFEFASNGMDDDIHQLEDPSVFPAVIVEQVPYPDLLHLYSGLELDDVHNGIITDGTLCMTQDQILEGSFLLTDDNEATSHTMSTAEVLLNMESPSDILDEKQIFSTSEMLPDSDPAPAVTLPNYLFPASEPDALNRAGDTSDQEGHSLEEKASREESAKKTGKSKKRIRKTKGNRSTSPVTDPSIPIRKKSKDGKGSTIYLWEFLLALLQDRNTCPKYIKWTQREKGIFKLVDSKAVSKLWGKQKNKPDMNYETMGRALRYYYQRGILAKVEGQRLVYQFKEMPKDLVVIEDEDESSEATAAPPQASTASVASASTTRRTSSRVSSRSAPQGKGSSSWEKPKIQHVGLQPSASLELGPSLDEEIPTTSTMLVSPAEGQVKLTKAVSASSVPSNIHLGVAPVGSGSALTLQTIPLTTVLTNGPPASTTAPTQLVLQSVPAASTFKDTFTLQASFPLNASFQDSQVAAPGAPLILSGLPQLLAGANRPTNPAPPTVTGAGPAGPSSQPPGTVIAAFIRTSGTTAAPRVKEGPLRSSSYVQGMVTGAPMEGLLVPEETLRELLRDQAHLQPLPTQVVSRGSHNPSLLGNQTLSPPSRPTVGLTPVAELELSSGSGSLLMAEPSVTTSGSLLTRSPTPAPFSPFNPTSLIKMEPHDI
How it was run: as §1

[4] = molecular target: T2, ELK4 (Homo sapiens, UniProt P28324-2 1-405)
T2 sequence: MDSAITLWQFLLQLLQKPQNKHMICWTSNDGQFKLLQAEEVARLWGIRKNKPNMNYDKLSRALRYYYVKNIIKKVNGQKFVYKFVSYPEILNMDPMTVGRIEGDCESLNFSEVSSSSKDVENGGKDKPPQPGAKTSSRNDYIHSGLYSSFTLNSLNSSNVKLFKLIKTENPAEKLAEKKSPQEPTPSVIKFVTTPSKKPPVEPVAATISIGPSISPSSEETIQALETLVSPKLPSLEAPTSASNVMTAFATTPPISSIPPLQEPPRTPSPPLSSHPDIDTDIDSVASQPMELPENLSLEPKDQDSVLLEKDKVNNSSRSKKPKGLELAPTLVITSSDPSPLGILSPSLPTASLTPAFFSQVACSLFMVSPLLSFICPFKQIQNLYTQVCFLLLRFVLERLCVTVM
How it was run: as §1

[5] = molecular target: T3, ETV2 (Homo sapiens, UniProt O00321 1-342)
T3 sequence: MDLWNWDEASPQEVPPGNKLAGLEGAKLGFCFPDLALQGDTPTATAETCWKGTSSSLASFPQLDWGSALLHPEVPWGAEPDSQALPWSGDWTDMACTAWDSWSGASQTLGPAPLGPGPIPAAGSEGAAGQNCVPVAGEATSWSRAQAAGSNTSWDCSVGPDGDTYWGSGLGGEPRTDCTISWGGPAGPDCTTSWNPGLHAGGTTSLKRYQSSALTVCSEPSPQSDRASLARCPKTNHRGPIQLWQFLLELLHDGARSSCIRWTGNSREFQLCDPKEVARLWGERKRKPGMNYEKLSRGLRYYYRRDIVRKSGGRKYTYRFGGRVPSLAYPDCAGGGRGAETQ
How it was run: as §1

[6] = molecular target: T4, ELF3 (Homo sapiens, UniProt P78545 1-371)
T4 sequence: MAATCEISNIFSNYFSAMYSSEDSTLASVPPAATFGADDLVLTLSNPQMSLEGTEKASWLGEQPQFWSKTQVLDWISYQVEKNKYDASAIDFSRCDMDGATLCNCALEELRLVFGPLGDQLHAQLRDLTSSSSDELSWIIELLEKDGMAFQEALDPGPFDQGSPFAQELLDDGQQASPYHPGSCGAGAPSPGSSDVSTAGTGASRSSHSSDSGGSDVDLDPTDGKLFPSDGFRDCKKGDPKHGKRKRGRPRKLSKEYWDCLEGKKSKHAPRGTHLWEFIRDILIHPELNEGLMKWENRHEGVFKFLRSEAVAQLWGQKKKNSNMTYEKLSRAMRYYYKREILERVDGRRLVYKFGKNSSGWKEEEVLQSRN
How it was run: as §1

[7] = molecular target: CRX (Homo sapiens, UniProt O43186 1-299)
Chain of CRX (O43186 whole entry): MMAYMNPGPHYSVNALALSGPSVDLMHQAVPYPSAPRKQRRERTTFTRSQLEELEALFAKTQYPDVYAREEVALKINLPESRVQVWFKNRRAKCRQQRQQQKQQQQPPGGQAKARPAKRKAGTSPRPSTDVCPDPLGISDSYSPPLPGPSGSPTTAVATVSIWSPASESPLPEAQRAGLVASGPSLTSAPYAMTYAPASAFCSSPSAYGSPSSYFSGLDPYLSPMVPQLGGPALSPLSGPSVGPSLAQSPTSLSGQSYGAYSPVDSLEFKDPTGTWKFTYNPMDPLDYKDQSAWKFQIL
How it was run: as §1

[8] = molecular target: ETV1 (Homo sapiens, UniProt P50549 1-477)
Chain of ETV1 (P50549 whole entry): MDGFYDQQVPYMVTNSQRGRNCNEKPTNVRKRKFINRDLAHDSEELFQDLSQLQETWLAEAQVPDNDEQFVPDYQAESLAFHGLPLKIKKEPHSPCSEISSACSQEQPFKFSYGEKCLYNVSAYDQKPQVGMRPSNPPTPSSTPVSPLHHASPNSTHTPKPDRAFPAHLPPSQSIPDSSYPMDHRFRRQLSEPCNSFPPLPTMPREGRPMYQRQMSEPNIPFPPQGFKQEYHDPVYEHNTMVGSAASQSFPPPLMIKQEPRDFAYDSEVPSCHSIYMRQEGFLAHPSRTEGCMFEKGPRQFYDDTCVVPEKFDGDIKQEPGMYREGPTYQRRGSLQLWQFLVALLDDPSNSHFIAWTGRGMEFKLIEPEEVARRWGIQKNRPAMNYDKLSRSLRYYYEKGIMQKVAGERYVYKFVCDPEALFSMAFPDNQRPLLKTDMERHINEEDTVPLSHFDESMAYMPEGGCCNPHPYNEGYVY
How it was run: as §1

[9] = molecular target: T5, ERF (Homo sapiens, UniProt P50548 1-548)
T5 sequence: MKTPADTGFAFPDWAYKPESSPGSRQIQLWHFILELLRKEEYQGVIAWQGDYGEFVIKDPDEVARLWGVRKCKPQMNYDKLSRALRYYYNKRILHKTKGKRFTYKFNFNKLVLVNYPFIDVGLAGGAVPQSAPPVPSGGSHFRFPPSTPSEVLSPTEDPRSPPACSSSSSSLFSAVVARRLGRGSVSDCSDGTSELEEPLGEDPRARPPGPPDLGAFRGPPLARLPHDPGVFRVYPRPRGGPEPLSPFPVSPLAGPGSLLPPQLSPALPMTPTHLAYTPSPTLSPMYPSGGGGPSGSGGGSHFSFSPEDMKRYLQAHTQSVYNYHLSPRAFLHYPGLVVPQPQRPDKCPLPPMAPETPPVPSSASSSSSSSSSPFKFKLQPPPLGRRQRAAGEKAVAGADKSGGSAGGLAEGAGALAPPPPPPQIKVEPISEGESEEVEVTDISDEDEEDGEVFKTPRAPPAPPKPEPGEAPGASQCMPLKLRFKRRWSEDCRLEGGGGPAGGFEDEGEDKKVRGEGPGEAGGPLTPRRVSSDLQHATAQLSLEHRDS
How it was run: as §1

[10] = molecular target: T6, ETV3L (Homo sapiens, UniProt Q6ZN32 1-361)
T6 sequence: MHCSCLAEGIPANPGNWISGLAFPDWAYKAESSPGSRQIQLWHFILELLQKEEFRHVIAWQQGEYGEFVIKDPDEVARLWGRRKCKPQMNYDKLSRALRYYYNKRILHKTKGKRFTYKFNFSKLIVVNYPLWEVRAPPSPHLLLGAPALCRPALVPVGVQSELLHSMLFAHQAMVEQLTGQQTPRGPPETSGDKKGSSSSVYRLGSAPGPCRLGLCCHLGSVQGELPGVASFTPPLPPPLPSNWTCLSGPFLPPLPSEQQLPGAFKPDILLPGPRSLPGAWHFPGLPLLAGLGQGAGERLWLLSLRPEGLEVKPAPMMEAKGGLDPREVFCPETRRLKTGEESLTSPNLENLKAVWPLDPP
How it was run: as §1

[11] = molecular target: T7, ETS2 (Homo sapiens, UniProt P15036 1-469)
T7 sequence: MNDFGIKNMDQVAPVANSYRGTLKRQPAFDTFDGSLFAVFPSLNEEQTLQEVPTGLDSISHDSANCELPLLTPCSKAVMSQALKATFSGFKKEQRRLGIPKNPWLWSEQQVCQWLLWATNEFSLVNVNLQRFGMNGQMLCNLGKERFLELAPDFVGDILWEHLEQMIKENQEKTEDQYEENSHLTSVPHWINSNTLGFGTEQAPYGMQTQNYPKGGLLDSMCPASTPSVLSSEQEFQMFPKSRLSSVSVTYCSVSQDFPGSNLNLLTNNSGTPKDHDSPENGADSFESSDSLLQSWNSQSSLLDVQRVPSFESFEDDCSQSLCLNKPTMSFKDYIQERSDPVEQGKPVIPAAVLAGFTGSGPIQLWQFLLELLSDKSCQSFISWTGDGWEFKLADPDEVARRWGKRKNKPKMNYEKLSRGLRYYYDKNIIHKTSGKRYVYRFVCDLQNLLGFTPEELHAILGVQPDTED
How it was run: as §1

[12] = molecular target: T8, SPDEF (Homo sapiens, UniProt O95238 1-335)
T8 sequence: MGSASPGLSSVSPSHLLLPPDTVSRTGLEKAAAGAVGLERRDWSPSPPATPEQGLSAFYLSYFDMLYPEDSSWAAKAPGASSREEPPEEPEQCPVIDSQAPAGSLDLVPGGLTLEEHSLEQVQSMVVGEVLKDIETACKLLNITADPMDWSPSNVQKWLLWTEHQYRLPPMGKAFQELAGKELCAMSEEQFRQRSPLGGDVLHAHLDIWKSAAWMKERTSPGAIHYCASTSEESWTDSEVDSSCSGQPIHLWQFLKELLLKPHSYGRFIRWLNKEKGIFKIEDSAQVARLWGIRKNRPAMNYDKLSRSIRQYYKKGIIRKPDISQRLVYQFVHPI
How it was run: as §1

[13] = molecular target: T9, ETV7 (Homo sapiens, UniProt Q9Y603 1-341)
T9 sequence: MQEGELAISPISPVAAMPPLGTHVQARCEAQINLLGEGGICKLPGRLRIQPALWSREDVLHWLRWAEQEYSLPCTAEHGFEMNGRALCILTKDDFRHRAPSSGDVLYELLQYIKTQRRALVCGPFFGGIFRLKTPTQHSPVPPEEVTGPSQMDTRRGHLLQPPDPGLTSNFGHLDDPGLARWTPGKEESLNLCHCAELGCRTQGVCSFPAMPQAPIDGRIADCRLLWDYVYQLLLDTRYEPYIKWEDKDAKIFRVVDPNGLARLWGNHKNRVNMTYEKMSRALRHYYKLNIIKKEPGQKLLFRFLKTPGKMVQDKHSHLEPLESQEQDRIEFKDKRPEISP
How it was run: as §1

[14] = molecular target: T10, ELF5 (Homo sapiens, UniProt Q9UKW6-2 1-255)
T10 sequence: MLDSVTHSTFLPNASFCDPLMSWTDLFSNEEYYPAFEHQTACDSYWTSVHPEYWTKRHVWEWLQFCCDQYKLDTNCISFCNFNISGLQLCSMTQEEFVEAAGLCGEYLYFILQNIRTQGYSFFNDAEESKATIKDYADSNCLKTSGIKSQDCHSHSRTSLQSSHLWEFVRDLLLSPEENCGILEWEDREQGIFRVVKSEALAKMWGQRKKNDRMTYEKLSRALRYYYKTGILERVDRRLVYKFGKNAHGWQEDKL
How it was run: as §1

[15] = molecular target: T11, ETV3 (Homo sapiens, UniProt P41162-2 1-143)
T11 sequence: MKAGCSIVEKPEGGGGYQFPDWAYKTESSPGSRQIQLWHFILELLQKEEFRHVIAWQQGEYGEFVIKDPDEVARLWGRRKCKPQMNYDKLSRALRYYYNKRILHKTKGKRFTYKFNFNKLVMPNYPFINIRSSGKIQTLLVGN
How it was run: as §1

[16] = molecular target: ETV6 (Homo sapiens, UniProt P41212 1-452)
Chain of ETV6 (P41212 whole entry): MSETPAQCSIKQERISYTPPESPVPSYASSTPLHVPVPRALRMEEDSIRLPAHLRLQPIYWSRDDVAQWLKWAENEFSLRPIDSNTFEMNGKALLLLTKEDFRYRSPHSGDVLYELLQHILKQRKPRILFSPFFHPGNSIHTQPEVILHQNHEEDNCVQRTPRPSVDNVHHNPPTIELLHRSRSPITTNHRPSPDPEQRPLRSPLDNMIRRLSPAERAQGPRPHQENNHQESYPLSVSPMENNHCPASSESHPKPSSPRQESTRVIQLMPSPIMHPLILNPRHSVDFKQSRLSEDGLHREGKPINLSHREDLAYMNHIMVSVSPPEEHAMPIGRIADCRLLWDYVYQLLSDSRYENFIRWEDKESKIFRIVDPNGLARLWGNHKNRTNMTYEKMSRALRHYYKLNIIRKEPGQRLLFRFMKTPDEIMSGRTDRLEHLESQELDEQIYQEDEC
How it was run: as §1

[17] = molecular target: T12, FEV (Homo sapiens, UniProt Q99581 1-238)
T12 sequence: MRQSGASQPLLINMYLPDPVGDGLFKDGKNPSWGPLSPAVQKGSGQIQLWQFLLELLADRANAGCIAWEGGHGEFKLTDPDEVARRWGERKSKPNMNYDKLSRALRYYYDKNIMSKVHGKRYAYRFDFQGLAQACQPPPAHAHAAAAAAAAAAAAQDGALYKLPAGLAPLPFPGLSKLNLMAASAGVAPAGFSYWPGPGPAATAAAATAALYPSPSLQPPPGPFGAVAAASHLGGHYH
How it was run: as §1

Chain of ETV5 (P41161 whole entry, the tested form may be a part): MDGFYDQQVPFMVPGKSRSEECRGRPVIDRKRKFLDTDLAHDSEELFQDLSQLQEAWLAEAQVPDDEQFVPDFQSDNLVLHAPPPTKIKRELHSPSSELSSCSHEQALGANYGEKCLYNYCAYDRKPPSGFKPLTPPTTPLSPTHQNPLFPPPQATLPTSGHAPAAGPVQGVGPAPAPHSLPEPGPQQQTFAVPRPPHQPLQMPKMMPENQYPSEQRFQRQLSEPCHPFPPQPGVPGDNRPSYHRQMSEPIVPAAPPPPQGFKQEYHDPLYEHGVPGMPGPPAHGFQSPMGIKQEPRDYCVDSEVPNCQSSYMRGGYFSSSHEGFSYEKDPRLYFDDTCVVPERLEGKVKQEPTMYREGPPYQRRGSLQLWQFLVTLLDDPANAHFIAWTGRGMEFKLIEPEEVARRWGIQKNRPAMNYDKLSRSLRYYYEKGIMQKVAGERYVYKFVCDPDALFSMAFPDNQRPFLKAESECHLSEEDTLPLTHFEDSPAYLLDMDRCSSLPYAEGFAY

For TGCTGA, the binding signal [1] was 1.07 fold enrichment (6-mer frequency, TF over GST control), the binding signal [2] was 1.18 fold enrichment (6-mer frequency, TF over GST control) and the binding signal [3] was 1.15 fold enrichment (6-mer frequency, TF over GST control). The binding signal [4] was 1.11 fold enrichment (6-mer frequency, TF over GST control), the binding signal [5] was 1.15 fold enrichment (6-mer frequency, TF over GST control) and the binding signal [6] was 1.09 fold enrichment (6-mer frequency, TF over GST control). For the same sequence, the binding signal [7] was 1.04 fold enrichment (6-mer frequency, TF over GST control), the binding signal [8] was 1.12 fold enrichment (6-mer frequency, TF over GST control) and the binding signal [9] was 1.03 fold enrichment (6-mer frequency, TF over GST control). The binding signal [10] was 1.05 fold enrichment (6-mer frequency, TF over GST control), the binding signal [11] was 1.11 fold enrichment (6-mer frequency, TF over GST control) and the binding signal [12] was 1.11 fold enrichment (6-mer frequency, TF over GST control). The binding signal [13] was 1.07 fold enrichment (6-mer frequency, TF over GST control), the binding signal [14] was 1 fold enrichment (6-mer frequency, TF over GST control) and the binding signal [15] was 1.12 fold enrichment (6-mer frequency, TF over GST control). The binding signal [16] was 1.01 fold enrichment (6-mer frequency, TF over GST control).

CCTGTA was tested, and the binding signal [17] was 1.2 fold enrichment (6-mer frequency, TF over GST control), the binding signal [1] was 1.26 fold enrichment (6-mer frequency, TF over GST control) and the binding signal [2] was 1.23 fold enrichment (6-mer frequency, TF over GST control). The binding signal [3] was 1.25 fold enrichment (6-mer frequency, TF over GST control), the binding signal [4] was 1.16 fold enrichment (6-mer frequency, TF over GST control) and the binding signal [5] was 1.21 fold enrichment (6-mer frequency, TF over GST control). For the same sequence, the binding signal [6] was 1.09 fold enrichment (6-mer frequency, TF over GST control), the binding signal [7] was 1.04 fold enrichment (6-mer frequency, TF over GST control) and the binding signal [8] was 1.3 fold enrichment (6-mer frequency, TF over GST control). The binding signal [9] was 1.24 fold enrichment (6-mer frequency, TF over GST control), the binding signal [10] was 1.22 fold enrichment (6-mer frequency, TF over GST control) and the binding signal [11] was 1.15 fold enrichment (6-mer frequency, TF over GST control). The binding signal [12] was 1.36 fold enrichment (6-mer frequency, TF over GST control), the binding signal [13] was 1.21 fold enrichment (6-mer frequency, TF over GST control) and the binding signal [14] was 1.43 fold enrichment (6-mer frequency, TF over GST control). For the same sequence, the binding signal [15] was 1.35 fold enrichment (6-mer frequency, TF over GST control) and the binding signal [16] was 1.18 fold enrichment (6-mer frequency, TF over GST control).

Source: publication PMC7862700, “An all-to-all approach to the identification of sequence-specific readers for epigenetic DNA modifications on cytosine”
